Screening data deposited in PubChem by several laboratories.
A selection: hits, their analogues and other compounds. The true share with any hit is near 3.6%.
IL1B NFkB inh: blocks IL-1B driven NFkB nuclear translocation in HUVEC cells; AID 796; 94,000 tested, 0.43% active; inhibition, % at 2 µM; HUVEC IL-1B NFkB p65 nuclear translocation imaging;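 active = inhibition above about 30% together with a positive call from visual inspection of the well image, limit read from the data; inconclusive = inhibition above a set limit but visual check negative; inactive = inhibition not above a set limit, visual check negative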;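 also: nuclear over cytoplasmic p65 intensity ratio measured by imaging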
IL1B NFkB pot: enhances IL-1B driven NFkB nuclear translocation. 94,000 tested, 0.3% active. HUVEC IL-1B NFkB p65 nuclear translocation imaging. activation, % at 2 µM;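 active = activation above 40%, about the mean plus 3 SD, also judged a hit on visual image review; inconclusive = activation above 40% but not a hit on visual review; inactive = activation not above 40% and no visual hit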;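 also: percent activation is computed from the nuclear over cytoplasmic p65 intensity ratio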
HUVEC tox IL1B: toxic to HUVEC cells under IL-1B stimulation. cell count reduction, % at 2 µM. HUVEC cell count loss, Hoechst imaging, IL-1B stimulated. 94,000 tested, 0.41% active. AID 845;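 active = cell count reduction more than 3 SD above the screen-wide mean, cut at about 70% in these data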
ERa coact pot: ER-alpha (human) coactivator binding potentiation | P03372 | AID 639 | TR-FRET ERalpha-LBD/SRC-Cy5 coactivator binding, 2 h; 100 = basal binding, no effect | 86,000 tested, 1.3% active | coactivator binding (% of control), % at 25.6 µM; in the data active = activity above about 200%;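 also: binding measured in presence of low estradiol as agonist stimulus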
Target sequence (P03372 whole entry, looked up, the tested form may be a part): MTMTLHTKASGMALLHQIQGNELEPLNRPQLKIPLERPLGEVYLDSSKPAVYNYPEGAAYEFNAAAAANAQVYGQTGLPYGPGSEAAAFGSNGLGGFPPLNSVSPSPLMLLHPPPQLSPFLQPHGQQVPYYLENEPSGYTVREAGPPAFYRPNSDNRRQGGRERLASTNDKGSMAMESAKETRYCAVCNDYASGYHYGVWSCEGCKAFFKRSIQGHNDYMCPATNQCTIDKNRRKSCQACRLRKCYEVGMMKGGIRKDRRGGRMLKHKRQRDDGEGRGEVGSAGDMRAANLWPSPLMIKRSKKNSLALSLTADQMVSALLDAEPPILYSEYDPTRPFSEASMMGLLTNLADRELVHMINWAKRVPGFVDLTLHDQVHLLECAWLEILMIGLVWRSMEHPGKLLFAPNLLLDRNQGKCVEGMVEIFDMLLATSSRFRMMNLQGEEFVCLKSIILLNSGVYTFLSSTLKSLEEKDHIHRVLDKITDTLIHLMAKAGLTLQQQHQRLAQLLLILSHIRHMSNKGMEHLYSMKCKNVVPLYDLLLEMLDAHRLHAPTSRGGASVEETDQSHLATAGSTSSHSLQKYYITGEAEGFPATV
ERb coact inh: ER-beta (human) coactivator binding inhibition. Q92731. TR-FRET ER-beta LBD / SRC1-Cy5 peptide binding; receptor agonist-loaded with 1 µM estradiol. inhibition, % at 25.6 µM. 86,000 tested, 1.3% active. AID 633;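 active = compounds whose percent inhibition of the receptor-coactivator binding signal exceeds about 50% in the single-dose screen, limit read from the data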
ERa SRC1 inh: blocks coactivator binding to human estrogen receptor alpha. 86,000 tested, 1.7% active. AID 629. P03372. TR-FRET ER-alpha LBD / SRC-1 peptide, estradiol-bound. inhibition, % at 25.6 µM; in the data active = inhibition above about 50%
Large screens that a line does not name were inactive; [ ] = dose if it differs, or a comment.

CCSc1nc2ccccc2n1C(=O)Oc1ccccc1	ERa coact pot 496.8[fluorescence artefact?]
CCn1c(SCC(=O)O)nnc1C1CCCCC1	none
COCCn1c(C)cc(C(=O)COC(=O)c2cc3c(s2)CCC3)c1C	ERb coact inh 65.8, ERa SRC1 inh 76.5[fluorescence artefact?]
C=CCn1c(SCC(=O)c2c(N)n(CCC)c(=O)n(C)c2=O)nc2sc(CC)cc2c1=O	ERa coact pot 445.2[fluorescence artefact?]
COC(=O)c1ccc2c(=O)n(CC3CCCO3)c(SCC(=O)Nc3ccccc3Cl)nc2c1 (stereo unspecified)	ERa SRC1 inh 56.6
O=C(Nc1ccc(C2CCCCC2)cc1)C1CCCN(c2ncccn2)C1 (stereo unspecified)	ERa coact pot 223.3[fluorescence artefact?] (no result: IL1B NFkB inh, IL1B NFkB pot, HUVEC tox IL1B)
Cn1cnnc1SCC(=O)c1ccco1	none
COCCN(C(=O)COc1ccc(Cl)cc1)c1nnc(-c2cccnc2)s1	none
CCOc1ccc(C(=O)Nc2ccc(NC(=O)c3ccco3)c(Cl)c2)cc1Cl	ERa coact pot 714.6[fluorescence artefact?]
O=C(COC(=O)c1ccccc1Oc1ccccc1)NCc1ccco1	ERa SRC1 inh 63.8 (no result: IL1B NFkB inh, IL1B NFkB pot, HUVEC tox IL1B)
CC1(C)Cc2c(C#N)c(SCc3ccccc3)nc(N3CCOCC3)c2CO1	none
CSCCOC(=O)c1[nH]c2c(c1C)C(=O)CC(c1ccco1)C2 (stereo unspecified)	ERb coact inh 50.2, ERa SRC1 inh 55.8 (no result: IL1B NFkB inh, IL1B NFkB pot, HUVEC tox IL1B)
Cc1noc(NS(=O)(=O)c2ccc(NC(=O)CSc3nc4ccccc4s3)cc2)c1C	HUVEC tox IL1B 74.4
COc1cccc(NC(=O)CN2C(=O)COc3ccc(Cl)cc32)c1	none (no result: IL1B NFkB inh, IL1B NFkB pot, HUVEC tox IL1B)
CCCNC(=O)N1CCN(c2ncccn2)CC1	IL1B NFkB pot 56 (no result: ERa coact pot, ERb coact inh, ERa SRC1 inh)
COc1ccc(C)cc1N(CC(=O)NC1CCCC1)C(=O)CCC(=O)Nc1cc(C)on1	none
COc1ccccc1-n1c(C)cc(SC)c(C(C)=O)c1=S	none (no result: ERa coact pot, ERb coact inh, ERa SRC1 inh)
CC(=O)Oc1ccc(C(=O)Nc2ccc3c(c2)C(=O)N(CCC(=O)O)C3=O)cc1	ERa coact pot 708.7[fluorescence artefact?]
Cc1ccc(S(=O)(=O)N(C)CC(=O)O/N=C(\N)c2ccc([N+](=O)[O-])cc2)cc1	none
Cc1cccc(NC(=S)N/N=C/c2ccc([N+](=O)[O-])s2)c1	none (no result: ERa coact pot, ERb coact inh, ERa SRC1 inh)
CCCc1cc(=O)n2[nH]c(NCc3c(F)cccc3Cl)nc2n1	none
Cc1ccsc1C=Nc1ccc(O)cc1	ERb coact inh 76[fluorescence artefact?]
O=C(Cn1cnc2sc(-c3ccccc3)cc2c1=O)NCCc1ccccc1	ERa coact pot 213[fluorescence artefact?]
Cc1oc(-c2ccc(F)cc2)cc1-c1nn2c(-c3ccco3)nnc2s1	ERb coact inh 51.0[fluorescence artefact?], ERa SRC1 inh 81.9[fluorescence artefact?]
C/C(N)=C(/C#N)C(=O)CSc1nnnn1-c1ccc(C)cc1C	none
Cc1csc(N/N=C/c2ccc(O)c([N+](=O)[O-])c2)n1	ERb coact inh 99[fluorescence artefact?], ERa SRC1 inh 99[fluorescence artefact?]
COc1cc2c(cc1NC(=O)c1cccc([N+](=O)[O-])c1)oc1ccccc12	HUVEC tox IL1B 78.3 (no result: ERa coact pot, ERb coact inh, ERa SRC1 inh)
Cn1c(SCC(=O)NC2CCCCC2)nnc1-c1cc2cc(Cl)ccc2o1	ERa coact pot 429[fluorescence artefact?]
CCCCOC(=O)Nc1ccc(C(=O)OC)cc1	none
[O-]/[N+](=C\c1ccccc1)[C@@H]1CCCC[C@@H]1/[N+]([O-])=C/c1ccccc1	HUVEC tox IL1B 93.1
Cc1cc(N2CCC(C)CC2)nc2cccc(O)c12	ERa coact pot 550.2[fluorescence artefact?]
CCS(=O)(=O)c1ccc2c(c1)N(S(=O)(=O)c1ccc(OC)cc1)CC(C(=O)O)O2 (stereo unspecified)	none (no result: ERa coact pot, ERb coact inh, ERa SRC1 inh)
CCOc1ccc(C(=O)Nc2ccc(NC(=O)c3ccco3)c(Cl)c2)cc1Br	none (no result: ERa coact pot, ERb coact inh, ERa SRC1 inh)
O=C(Nc1ccc(Cl)c(Cl)c1)N(CCCN1CCOCC1)Cc1cccs1	none
Cc1ccc(Cl)cc1NC(=O)COC(=O)C12CC3CC(CC(C3)C1)C2	none
Cc1ccc(N=Cc2c(O)n(-c3cc(Cl)ccc3N3CCOCC3)c(=O)c3ccccc23)cc1C	none
Cn1cnnc1SCc1cccc(Br)c1	ERb coact inh 52[fluorescence artefact?]
O=C(CSc1cn(Cc2ccccc2)c2ccccc12)N1CCOCC1	none
COc1ccc2nc(-c3cccc(N)c3)[nH]c2c1	none
CN(CC1CCCO1)S(=O)(=O)c1ccc(C(=O)Nc2nc3cc4c(cc3s2)OCO4)cc1 (stereo unspecified)	ERa SRC1 inh 63[fluorescence artefact?]
O=C(Cc1csc(N2CCOCC2)n1)N/N=C/c1ccc(F)cc1	none
COc1ccc(CNc2nc(NCc3ccc(OC)c(OC)c3)n(C(=O)c3cccs3)n2)cc1OC	none (no result: ERa coact pot, ERb coact inh, ERa SRC1 inh)
CC(=O)c1ccc(NC(=O)CSc2nnc(Cn3c(=O)sc4ccccc43)n2C)cc1	none (no result: IL1B NFkB inh, IL1B NFkB pot, HUVEC tox IL1B)
O=C(Cn1cnc2sc(-c3ccccc3)cc2c1=O)NCc1ccco1	ERa SRC1 inh 66[fluorescence artefact?]
O=C(Nc1cc(N2CCOCC2)ncn1)Nc1cccc2ccccc12	none
COC(=O)c1sccc1NC(=O)CSc1nnnn1-c1ccccc1C	none
Cc1cc(S(=O)(=O)N(Cc2ccc(F)cc2)CC2CCCO2)ccc1-n1cnnn1 (stereo unspecified)	ERb coact inh 63
COc1ccc(S(C)(=O)=O)cc1S(C)(=O)=O	none (no result: ERa coact pot, ERb coact inh, ERa SRC1 inh)
CCC1=NN2C(=N)/C(=C\c3ccc(SCc4ccco4)o3)C(=O)N=C2S1	ERb coact inh 74.9, ERa SRC1 inh 74.6
CCCCn1c(CN2C(=O)c3ccccc3C2=O)nc2ccccc2c1=O	ERb coact inh 51.0[fluorescence artefact?], ERa SRC1 inh 57.8[fluorescence artefact?]
Cc1noc(C)c1COc1cccc(C(=O)N2CCN(C/C=C/c3ccccc3)CC2)c1	none
CN1CCN(C(=O)C2CCC(CNS(=O)(=O)c3cccc4cccnc34)CC2)CC1 (stereo unspecified)	none
COc1ccc(-c2nnc(SCC(=O)/C(C#N)=C(\C)N)o2)cc1	ERb coact inh 74.9, ERa SRC1 inh 56.0 (no result: IL1B NFkB inh, IL1B NFkB pot, HUVEC tox IL1B)
CCC(=O)c1ccc(OCC(O)CN2CCN(C(c3ccccc3)c3ccccc3)CC2)cc1 (stereo unspecified)	none
O=C(Nc1ccc2c(c1)OCO2)C1CCN(S(=O)(=O)c2cccc3cccnc23)CC1	none
Cc1cccc(/C=N/NC(=O)c2cc3c(s2)-c2ccccc2CC3)c1	IL1B NFkB inh 51.7 (no result: ERa coact pot, ERb coact inh, ERa SRC1 inh)
O=C(Nc1nnc(C2CCCO2)s1)c1ccc(Br)cc1 (stereo unspecified)	ERb coact inh 53.7
Cc1ccc2nc(-c3cccc(NC(=O)c4ccc5c(c4)OCCO5)c3)oc2c1	ERa SRC1 inh 68.0[fluorescence artefact?]
CCN(CC)S(=O)(=O)c1cccc(C(=O)N[C@H](C(=O)OCC(=O)Nc2ccccc2)C(C)C)c1	none
CCn1c(=NC(=O)c2ccc(S(=O)(=O)N3CCOCC3)cc2)sc2cccc(OC)c21	ERa coact pot 261[fluorescence artefact?]
COCCOC(=O)c1[nH]c2c(c1C)C(=O)CC(c1ccc(F)cc1)C2 (stereo unspecified)	none
CCCCSc1nc(SCC(=O)NCc2ccco2)c2c3c(sc2n1)COC(C)(CC)C3 (stereo unspecified)	none (no result: ERa coact pot, ERb coact inh, ERa SRC1 inh)
CCCN(CCC)C(=O)c1ccc2c(c1)N(Cc1ccccc1)C(=O)CS2=O (stereo unspecified)	none (no result: IL1B NFkB inh, IL1B NFkB pot, HUVEC tox IL1B)
COc1cc(-c2noc(CCCC(=O)NCc3ccccc3)n2)cc(OC)c1OC	none
COc1ccc2c(c1)c(=O)oc1cc(OCC(=O)NC3CC3)ccc12	none
CCOc1cccc(-c2nnc3sc(-c4cc(OC)c(OC)c(OC)c4)nn23)c1	ERa SRC1 inh 73 (no result: IL1B NFkB inh, IL1B NFkB pot, HUVEC tox IL1B)
